Screening data (PubChem)
A selection: hits, their analogues and other compounds. The true share with any hit is near 1.5%.
Mtb MenB inh = Mtb MenB enzyme inhibition. 100,000 compounds, 0.43% hits. MenB enzyme assay, absorbance read-out. P9WNP5. inhibition, % (concentration not given with the values); in the data active = inhibition above about 21%, passing the limit was not always enough
AID504770 = E. coli YBA685 growth inhibition, screen for V. cholerae RctB inhibitors; 130,000 compounds, 0.27% hits; AID 504770; E. coli YBA685 rctB-dependent plasmid, OD600 growth, 3 h; active compounds read low; z-score (test concentration not listed); in the data active = z-score below about -2, passing the limit was not always enough
MbtI inh = MbtI salicylate synthase inhibition | P9WFX0 | purified MbtI enzyme, fluorescence intensity read-out | inhibition, % (concentration not given with the values) | 100,000 compounds, 0.89% hits; in the data active = inhibition mostly above about 56%, no sharp cut-off; inactive = mostly below about 77%
Target sequence (P9WFX0 whole entry, looked up): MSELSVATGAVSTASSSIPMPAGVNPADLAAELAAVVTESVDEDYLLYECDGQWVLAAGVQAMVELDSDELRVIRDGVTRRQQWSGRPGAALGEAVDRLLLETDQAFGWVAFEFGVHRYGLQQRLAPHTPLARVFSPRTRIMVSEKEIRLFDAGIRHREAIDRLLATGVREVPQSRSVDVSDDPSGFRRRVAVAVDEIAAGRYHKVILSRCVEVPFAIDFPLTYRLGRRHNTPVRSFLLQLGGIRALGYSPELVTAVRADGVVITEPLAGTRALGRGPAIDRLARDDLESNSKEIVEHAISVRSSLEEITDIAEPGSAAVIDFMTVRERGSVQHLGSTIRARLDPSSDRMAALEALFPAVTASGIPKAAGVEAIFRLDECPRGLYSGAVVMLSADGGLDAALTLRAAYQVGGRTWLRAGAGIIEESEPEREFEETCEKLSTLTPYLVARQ
PV pol inh = inhibitors of poliovirus RNA polymerase binding and polymerization. % elongation, % (compound at 16.7 µg/mL). 150,000 compounds, 0.66% hits. P03300. poliovirus polymerase elongation, fluorescence polarization; active compounds read low; in the data active = % elongation below about 90%
Numbers without * were called inactive; . = not tested or not shown; ! = repeats disagree.

SMILES	Mtb MenB inh	AID504770	MbtI inh	PV pol inh
COc1cc2c(cc1OC)CN(S(=O)(=O)c1ccc3c(c1)OCCCO3)CC2	6	2	2	100
Cc1ccc2nc(-c3ccc(-n4ccc(=O)cc4)cc3)sc2c1	.	-0.45	-181	105
COc1ccccc1OCCn1cc(/C=C2/SC(=S)NC2=O)c2ccccc21	-94	0.5	59*	98
CCCCN(Cc1ccccc1)C(=O)C1CCN(Cc2cccc(O)c2)CC1	-3	-0.4	.	103
Cc1cc(OC(=O)c2cc(-c3ccc4c(c3)OCCO4)on2)ccc1Cl	.	.	.	-17*
O=C(Cn1ncn2c(cc3ccccc32)c1=O)N1CCN(c2ccccc2)CC1	11	3	19	100
Cc1cc(N)c(O)cc1C	-129	-1.1	100*	109
CCn1c(=O)c2cc(C(=O)N(CCN(C)C)Cc3ccccc3)sc2c2ccccc21	.	.	.	87*
Cn1c(C2CCCCC2)nc2ccccc21	28*	1.2	1	102
NNC(=O)c1cc(=S)nc[nH]1	-35	-1.3	99*	97
Cc1nc(C(F)(F)F)nc(N2CCCCC2)c1Oc1ccccc1	-10	-0.8	-10	105
CP(C)(=O)c1ccccc1C(=O)O	-41	1.3	-3	100
CC(C)CNC(=O)c1ccccc1S(=O)(=O)N1CCCCC1	-23	-0.95	94*	115
CC(C)Cn1cc(NC(=O)NCc2ccccn2)c2ccccc2c1=O	-20	-0.1	96	100
OC(Cc1cccnc1)(c1ccccc1)c1ccccc1	-3	0.05	-6	89*
CSc1nsc(SC)c1NC(=O)OCCc1ccccn1	.	0.5	.	.
CCOC(=O)c1nnn(-c2nn3nnnc3c3ccccc23)c1C	32*	0.7	14	100
O=C1NC(=O)C2C3C=CC(O3)C12 (configuration not stated)	12	-3.5*	77	99
CNC(=O)c1ccccc1-c1nc(-c2ccccc2OC)no1	-20	-0.3	-5	101
COc1ccc(CNC(=O)CCC2CCCC2)cc1OC	11	0.2	-37	101
O=c1[nH]c(O)c(C=Nc2cc(C(F)(F)F)ccc2N2CCCCC2)c(=O)[nH]1	4	0.6	12	104
C=CCN1C(=O)C2C(C(=O)NCc3ccccc3)C3C=CC2(O3)C1C(=O)NC(C)(C)C (configuration not stated)	-49	1	-3	105
CC(C)Cc1ccc(CC(=O)O)cc1	-48	-0.15	89	80*
Cc1ccc(S)cc1C	1	0.45	22	101
COc1cc(C(=O)Sc2ccc(Cl)cc2)cc(OC)c1OC	-28	2.7	.	84*
SMILES	Mtb MenB inh	AID504770	MbtI inh	PV pol inh
Cc1cccc(N2C(=O)CC(Sc3ncn[nH]3)C2=O)c1 (configuration not stated)	10	0.05	99*	97
Cc1c2cnn(-c3ccccc3)c(=O)c2c(C)n1C(C)C(=O)Nc1nccs1 (configuration not stated)	4	0.05	9	102
CCc1ccccc1NC(=O)Cn1nnc(C(=O)O)c1C(=O)O	0	-0.8	-6	98
NC(=O)CSc1nc2ccccc2s1	-38	-0.5	82*	100
O=C(O)c1ccc2[nH]c3c(c2c1)CSCC3	0	-0.3	.	84*
COC(=O)c1c(N2C(=O)CCC2=O)sc2c1CCCC2	-2	-3.2*	-21	101
Cn1cc(NC(=O)Nc2ccccc2F)c2ccccc2c1=O	-8	0.55	-32	84*
CN(C)CCOC(=O)c1ccc2[nH]c3c(c2c1)CSCC3	5	1.2	50	99
COc1ccc(CNc2nccs2)cc1OC	29*	1.3	4	101
CCO/C=C1\C(=O)N(Cc2ccccc2)C(=O)c2ccccc21	.	1.1	-5	62*
O=C(O)c1cn(-c2ccc(F)cc2)c2cc(N3CCNCC3)c(F)cc2c1=O	-4	-3.5*	2	99
CC(Sc1ccccn1)C(=O)Nc1ccccc1 (configuration not stated)	-42	0.35	94*	102
CC(C)Cn1c(=S)[nH]c2ccccc21	0	0.7	17	99
N#Cc1c(NC(=O)/C=C/c2cccs2)sc2c1CCC2	.	-0.45	.	.
O=c1nc2ccccn2c2c1c(=O)[nH]c1ccccc12	62*	0.1	3	102
O=C(CCc1ccccc1)N1CCN(c2ccc(N3CCCCCC3)nn2)CC1	6	0.05	4	97
CCc1ccc(S(=O)(=O)/N=C2\C=CC(=O)c3ccccc32)cc1	-41	1.6	64	74*
CC1CCN(C(=O)c2ccc(C(C)(C)C)cc2)CC1	2	-0.1	.	98
C=C(C)CN(CC)c1nc(N)c2c(N)nc3c(c2c1C#N)CC(=O)N3C12CC3CC(CC(C3)C1)C2	-2	1	-18	102
OCC#CCSc1nc2ccccc2o1	39*	0.95	3	101
c1ccc(-c2ccc(-c3ccccn3)nc2)nc1	.	-2.4*	.	.
COc1ccc(NC(=O)Cn2cc(C#N)c3ccccc32)cc1	-1	0.15	-11	99
CCN1CCc2c(sc(=NC(=O)c3ccc(F)cc3)n2C(=O)c2ccc(F)cc2)C1	-13	-2.1	93	65*
O=C1C=CC(=O)N1c1ccc(C2CCCCC2)cc1	.	-0.2	.	.
Cc1c(C(=O)CSc2ncc(C#N)c(N)n2)c2ccccc2n1C	30*	0.15	.	102
SMILES	Mtb MenB inh	AID504770	MbtI inh	PV pol inh
COc1cc(/C=C(\C#N)C(=O)OC(C)(C)C)cc(OC)c1	6	-0.2	-7	102
O=C(NCc1ccco1)C(=S)NCc1ccccc1	-7	-0.2	68*	99
Cc1ccccc1S(=O)Cc1ccc(C(=O)N2CC(C)CC(C)C2)o1 (configuration not stated)	-2	0.5	0	101
Cc1ccc(/C=C2/CC(C)C/C(=C\c3ccc(C)o3)C2=O)o1 (configuration not stated)	-48	1.9	92*	120
S=c1nc(CNc2ccccc2)[nH][nH]1	-42	-0.8	95*	102
CC(C)c1nc(=S)c2ccccc2[nH]1	-56	-1.1	86	103
CCC(C(=O)Nc1ccc(N2CCOCC2)cc1)c1ccccc1 (configuration not stated)	-26	2	-5	104
S=C(NCCCn1ccnc1)Nc1ccccc1	-8	-0.5	5	23*
FC(F)Oc1ccc(NC(=S)NNc2nc3ccccc3[nH]2)cc1	1	0.6	95	44*
CCN1C(=S)NC2c3cc(C)ccc3OC13CCCC23 (configuration not stated)	-36	0.3	-1	100
CCOC(=O)c1c(NC(=O)c2ccc(S(=O)(=O)N3CCCC(C)C3)cc2)sc2c1CC(C)(C)NC2(C)C (configuration not stated)	.	.	.	102
CCOC(=O)c1ccc(NC(=O)CCc2c(C)nc3c(-c4ccc(F)cc4)c(C)nn3c2C)cc1	.	.	.	104
CN(C)C(=O)COC(=O)c1cc2ccccc2oc1=O	-23	-0.95	41	103
O=S(=O)(c1ccc(Cl)cc1)N1CCCC1c1nc(-c2ccccc2)no1 (configuration not stated)	0	0	-5	101
COc1cccc(N(C(C)=O)C2C=CS(=O)(=O)C2)c1 (configuration not stated)	.	0.3	.	.
CC(=Nc1ccccc1)C1=C(O)CCCC1=O	0	-0.55	3	103
